In PubChem BioAssay AID1159580 (chemical genetic matrix, 2015):
The whole screen tested about 5,500 compounds, of which about 2,000 (36%) were called active. Roughly 18% stayed inconclusive and do not appear here. No stated cut-off is given here; in the data, active means normalized growth mostly below about 0.91 (no sharp cut-off); inconclusive means no clear call, values can overlap the other calls; inactive means mostly above about 0.92. The list shows a part of the results.

Assay: chemical genetic growth profiling, strain panel (AID 1159580);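 further: tested at 20 µM; growth read once vehicle control cultures reached saturation at 30 °C; 1 = growth at the plate median or of vehicle wells; lower values mean less growth of the strain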
Conditions: S. cerevisiae deletion strains, growth OD
[1] = locus YAR019C, strain CDC15, active compounds read low
[2] = locus YBL105C, strain PKC1, active compounds read low
[3] = locus YBR135W, strain CKS1, active compounds read low
[4] = locus YBR136W, strain MEC1, active compounds read low
[5] = locus YBR160W, strain CDC28, active compounds read low
[6] = locus YDL017W, strain CDC7, active compounds read low
[7] = locus YDL028C, strain MPS1, active compounds read low
[8] = locus YDL101C, strain DUN1, active compounds read low
[9] = locus YDL108W, strain KIN28, active compounds read low
[10] = locus YDL132W, strain cdc53, active compounds read low
[11] = locus YDL214C, strain PRR2, active compounds read low
[12] = locus YDR052C, strain DBF4, active compounds read low
[13] = locus YDR054C, strain cdc34, active compounds read low
[14] = locus YDR226W, strain ADK1, active compounds read low
[15] = locus YDR477W, strain SNF1, active compounds read low
[16] = locus YER123W, strain YCK3, active compounds read low
[17] = locus YER133W, strain GLC7, active compounds read low
[18] = locus YFL009W, strain cdc4, active compounds read low
[19] = locus YFL029C, strain CAK1, active compounds read low
[20] = locus YFR003C, strain YPI1, active compounds read low
[21] = locus YFR019W, strain FAB1, active compounds read low
[22] = locus YFR028C, strain CDC14, active compounds read low
[23] = locus YGR040W, strain KSS1, active compounds read low
[24] = locus YGR052W, strain FMP48, active compounds read low
[25] = locus YGR092W, strain DBF2, active compounds read low
[26] = locus YHR030C, strain SLT2, active compounds read low
[27] = locus YHR079C, strain IRE1, active compounds read low
[28] = locus YHR082C, strain KSP1, active compounds read low
[29] = locus YHR205W, strain SCH9, active compounds read low
[30] = locus YIL147C, strain SLN1, active compounds read low
[31] = locus YJL095W, strain BCK1, active compounds read low
[32] = locus YJL128C, strain PBS2, active compounds read low
[33] = locus YJL157C, strain FAR1, active compounds read low
[34] = locus YJR016C, strain ILV3, active compounds read low
[35] = locus YJR066W, strain TOR1 (second series), active compounds read low
[36] = locus YJR066W, strain TOR1, active compounds read low
[37] = locus YKL048C, strain ELM1, active compounds read low
[38] = locus YKL067W, strain YNK1, active compounds read low
[39] = locus YKL101W, strain HSL1, active compounds read low
[40] = locus YKL193C, strain SDS22, active compounds read low
[41] = locus YKL203C, strain TOR2, active compounds read low
[42] = locus YLR113W, strain HOG1, active compounds read low
[43] = locus YLR133W, strain CKI1, active compounds read low
[44] = locus YLR403W, strain SFP1, active compounds read low
[45] = locus YML070W, strain DAK1, active compounds read low
[46] = locus YMR001C, strain CDC5, active compounds read low
[47] = locus YMR205C, strain PFK2 (second series), active compounds read low
[48] = locus YMR277W, strain FCP1, active compounds read low
[49] = locus YNL006W, strain LST8, active compounds read low
[50] = locus YNL020C, strain ARK1, active compounds read low
[51] = locus YNL161W, strain CBK1, active compounds read low
[52] = locus YNL183C, strain NPR1, active compounds read low
[53] = locus YNL207W, strain RIO2, active compounds read low
[54] = locus YNL222W, strain SSU72, active compounds read low
[55] = locus YNL307C, strain MCK1 (second series), active compounds read low
[56] = locus YOL078W, strain AVO1, active compounds read low
[57] = locus YOL136C, strain PFK27, active compounds read low
[58] = locus YOR061W, strain CKA2, active compounds read low
[59] = locus YOR119C, strain RIO1, active compounds read low
[60] = locus YOR231W, strain MKK1, active compounds read low
[61] = locus YOR329C, strain SCD5, active compounds read low
[62] = locus YPL031C, strain PHO85, active compounds read low
[63] = locus YPL153C, strain RAD53, active compounds read low
[64] = locus YPL204W, strain HRR25, active compounds read low
[65] = locus YPL209C, strain IPL1, active compounds read low
[66] = locus YPL256C, strain CLN2, active compounds read low
[67] = locus YPR025C, strain CCL1, active compounds read low
[68] = locus YPR106W, strain ISR1, active compounds read low
[69] = locus YPR111W, strain DBF20, active compounds read low
[70] = strain NNK1, active compounds read low
[71] = strain TSCII, active compounds read low

Measured: normalized growth

O=C(OCc1ccc(Oc2ccc(Cl)cc2Cl)c([N+](=O)[O-])c1)c1ccc([N+](=O)[O-])o1
inactive: [1] 0.98 | [2] 0.975 | [3] 0.981 | [4] 0.961 | [5] 0.97 | [6] 0.979 | [7] 0.958 | [8] 0.98 | [9] 0.969 | [10] 0.974 | [11] 1.01 | [12] 0.99 | [13] 0.968 | [14] 0.97 | [15] 0.971 | [16] 0.987 | [17] 0.995 | [18] 0.956 | [19] 0.978 | [20] 0.985 | [21] 0.99 | [22] 0.969 | [23] 0.977 | [24] 1.07 | [25] 0.957 | [26] 0.916 | [27] 0.997 | [28] 1.04 | [29] 0.93 | [30] 0.977 | [31] 0.993 | [32] 0.896 | [33] 0.987 | [34] 0.982 | [35] 0.971 | [36] 0.972 | [37] 0.991 | [38] 1 | [39] 0.983 | [40] 0.986 | [41] 1.07 | [42] 0.999 | [43] 0.985 | [44] 0.962 | [45] 1 | [46] 0.97 | [47] 1.01 | [48] 0.966 | [49] 0.986 | [50] 0.996 | [51] 0.987 | [52] 1.07 | [53] 0.982 | [54] 0.976 | [55] 0.987 | [56] 0.985 | [57] 1 | [58] 0.975 | [59] 1.03 | [60] 0.957 | [61] 0.982 | [62] 0.974 | [63] 0.976 | [64] 0.983 | [65] 0.983 | [66] 0.993 | [67] 0.979 | [68] 0.972 | [69] 0.958 | [70] 0.983 | [71] 0.968

O=C(N/N=C\c1ccc([N+](=O)[O-])o1)c1ccc(O)cc1
inactive: [26] 0.924 | [27] 0.936 | [31] 0.907 | [36] 0.883 | [42] 0.872 | [52] 0.869 | [60] 0.91 | [66] 0.956

O=C(SCc1c(Cl)cccc1Cl)c1ccc([N+](=O)[O-])o1
inactive: [1] 0.954 | [2] 0.96 | [3] 0.968 | [4] 0.969 | [5] 0.964 | [6] 0.967 | [7] 0.969 | [8] 0.978 | [9] 0.961 | [10] 0.967 | [12] 0.967 | [13] 0.95 | [14] 0.959 | [18] 0.955 | [19] 0.951 | [20] 0.962 | [22] 0.962 | [30] 0.972 | [31] 0.624 | [32] 0.868 | [34] 0.965 | [40] 0.954 | [46] 0.942 | [48] 0.968 | [49] 0.976 | [51] 0.965 | [53] 0.947 | [54] 0.971 | [56] 0.963 | [61] 0.964 | [65] 0.976 | [67] 0.959 | [68] 0.985 | [69] 0.978 | [70] 0.959 | [71] 0.939
active: [11] 0.456 | [15] 0.295 | [16] 0.422 | [17] 0.553 | [21] 0.612 | [23] 0.324 | [24] 0.502 | [25] 0.221 | [26] 0.179 | [27] 0.334 | [28] 0.332 | [29] 0.0602 | [33] 0.477 | [35] 0.351 | [36] 0.425 | [37] 0.65 | [38] 0.652 | [39] 0.571 | [41] 0.438 | [42] 0.4 | [43] 0.499 | [44] 0.201 | [45] 0.547 | [47] 0.677 | [50] 0.48 | [52] 0.438 | [55] 0.247 | [57] 0.406 | [58] 0.633 | [59] 0.445 | [60] 0.578 | [62] 0.396 | [63] 0.614 | [64] 0.371 | [66] 0.232
